Where “and” joins values, the source holds several entries; their conditions need not be identical. Equal entries are not always repeated. Calls of active or inactive are those of the source. No stated cut-off is given here; in the data, active means plate-normalised HSF1 focus index below about 0.46; inactive means the rest.
Assay: viability loss with induced miR-34 in A549 – imaging, A549 dox-inducible miR-34, nuclei and caspase counts, primary screen (AID 1347080)
Conditions: A549 miR-34 inducible, Hoechst nuclei count, 48 h; measured here: total cells with miR-34 induction; stronger effect = lower value
For `N#CCNC(=O)c1ccc(-c2ccnc(Nc3ccc(N4CCOCC4)cc3)n2)cc1`, the cell count was 1150.
For `COc1ccc2c(c1)CC[C@@H]1[C@@H]2CC[C@]2(C)[C@@H](NCCCCCCN3C(=O)C=CC3=O)CC[C@@H]12`, the cell count was 5880 and 5430.
For `CC1(C)CCC2=C(O1)c1ccccc1C(=O)C2=O`, the cell count was 1260 and 1140 and 1760.
`Cc1ncc(-c2ccnc(Nc3ccc(S(C)(=O)=O)cc3)n2)n1C(C)C` showed a cell count of 1780.
For `Nc1nc(Nc2ccc(S(N)(=O)=O)cc2)nn1C(=O)c1c(F)cccc1F`, the cell count was 1400.
`O=C(Nc1ccccc1-c1cn2c(CN3CCNCC3)csc2n1)c1cnc2ccccc2n1` showed a cell count of 6250.
With `CC(C)c1cc(C(C)C)c(CC(=O)NS(=O)(=O)Oc2c(C(C)C)cccc2C(C)C)c(C(C)C)c1` the cell count was 5000.
`CC1(C)CNc2cc(NC(=O)c3cccnc3NCc3ccncc3)ccc21` showed a cell count of 7470.
`COc1cc2nccc(Oc3ccc(NC(=O)Nc4cc(C)on4)c(Cl)c3)c2cc1OC` showed a cell count of 2720.
Work on `Cc1cc(Nc2cc(CN3CCOCC3)c3nc(C)c(Cc4ccc(Cl)cc4F)n3n2)n[nH]1` yielded a cell count of 1440.
For `N#Cc1c(NC(=O)c2cccc3ccccc23)sc2c1CCCC2`, the cell count was 1320.
`COc1cccc2cc(-c3nc(C4CCC(C(=O)O)CC4)n4ncnc(N)c34)[nH]c12` (configuration not stated) showed a cell count of 3250.
In the case of `COC(=O)c1ccc2c(C(=Nc3ccc(N(C)C(=O)CN4CCN(C)CC4)cc3)c3ccccc3)c(O)[nH]c2c1`, the cell count is reported as 5790.
With `Cc1ccc(F)c(NC(=O)Nc2ccc(-c3cccc4[nH]nc(N)c34)cc2)c1` the cell count was 2590.

Same assay, conditions: A549 miR-34 inducible, Hoechst nuclei count, 48 h; measured here: total cells without miR-34 induction
In the case of `N#CCNC(=O)c1ccc(-c2ccnc(Nc3ccc(N4CCOCC4)cc3)n2)cc1`, the cell count is reported as 1230.
With `COc1ccc2c(c1)CC[C@@H]1[C@@H]2CC[C@]2(C)[C@@H](NCCCCCCN3C(=O)C=CC3=O)CC[C@@H]12` the cell count was 6300 and 5860.
For `CC1(C)CCC2=C(O1)c1ccccc1C(=O)C2=O`, the cell count was 1190 and 1130 and 1740.
With `Cc1ncc(-c2ccnc(Nc3ccc(S(C)(=O)=O)cc3)n2)n1C(C)C` the cell count was 1790.
With `Nc1nc(Nc2ccc(S(N)(=O)=O)cc2)nn1C(=O)c1c(F)cccc1F` the cell count was 1580.
`O=C(Nc1ccccc1-c1cn2c(CN3CCNCC3)csc2n1)c1cnc2ccccc2n1` showed a cell count of 6890.
In the case of `CC(C)c1cc(C(C)C)c(CC(=O)NS(=O)(=O)Oc2c(C(C)C)cccc2C(C)C)c(C(C)C)c1`, the cell count is reported as 5220.
In the case of `CC1(C)CNc2cc(NC(=O)c3cccnc3NCc3ccncc3)ccc21`, the cell count is reported as 7630.
In the case of `COc1cc2nccc(Oc3ccc(NC(=O)Nc4cc(C)on4)c(Cl)c3)c2cc1OC`, the cell count is reported as 2010.
Work on `Cc1cc(Nc2cc(CN3CCOCC3)c3nc(C)c(Cc4ccc(Cl)cc4F)n3n2)n[nH]1` yielded a cell count of 982.
With `N#Cc1c(NC(=O)c2cccc3ccccc23)sc2c1CCCC2` the cell count was 1290.
Work on `COc1cccc2cc(-c3nc(C4CCC(C(=O)O)CC4)n4ncnc(N)c34)[nH]c12` (configuration not stated) yielded a cell count of 3360.
For `COC(=O)c1ccc2c(C(=Nc3ccc(N(C)C(=O)CN4CCN(C)CC4)cc3)c3ccccc3)c(O)[nH]c2c1`, the cell count was 6370.
With `Cc1ccc(F)c(NC(=O)Nc2ccc(-c3cccc4[nH]nc(N)c34)cc2)c1` the cell count was 2860.

Assay: compounds altering HSF1 focus formation in cells – imaging, Selleck Cancer Library (AID 1347162)
Conditions: human cells, HSF1 nuclear foci imaging, at 10 µM; SSMD: measured here: HSF1 foci SSMD mean; cell count: measured here: cell number; plate-normalised HSF1 focus index: stronger effect = lower value
For `N#CCNC(=O)c1ccc(-c2ccnc(Nc3ccc(N4CCOCC4)cc3)n2)cc1`, the cell count was 7330, the plate-normalised HSF1 focus index was 0.876 (inactive) and the SSMD was -3.51.
For `CCOc1cc(/C=C2/C(=O)N(c3ccccc3)N=C2C)cc(Cl)c1OCC(=O)OC`, the cell count was 6670, the plate-normalised HSF1 focus index was 1.07 (inactive) and the SSMD was 1.24.
In the case of `C#CCN(C)CC1=Cc2ccccc2Oc2ccccc21`, the SSMD is reported as 2.55, the plate-normalised HSF1 focus index is reported as 1.15 (inactive) and the cell count is reported as 6620.
In the case of `Nc1nc(Nc2ccc(S(N)(=O)=O)cc2)nn1C(=O)c1c(F)cccc1F`, the cell count is reported as 6780, the plate-normalised HSF1 focus index is reported as 0.961 (inactive) and the SSMD is reported as -0.763.
With `O=C(Nc1ccccc1-c1cn2c(CN3CCNCC3)csc2n1)c1cnc2ccccc2n1` the SSMD was -4.31, the plate-normalised HSF1 focus index was 0.795 (inactive) and the cell count was 6160.
In the case of `COc1ccc(-c2ccc3c(N4CCOCC4)nc(N4C[C@@H](C)O[C@@H](C)C4)nc3n2)cc1CO`, the SSMD is reported as -1.75, the plate-normalised HSF1 focus index is reported as 0.909 (inactive) and the cell count is reported as 6570.
For `CC1(C)CNc2cc(NC(=O)c3cccnc3NCc3ccncc3)ccc21`, the cell count was 7450, the plate-normalised HSF1 focus index was 1.16 (inactive) and the SSMD was 2.51.
For `CCOc1cc2ncc(C#N)c(Nc3ccc(OCc4ccccn4)c(Cl)c3)c2cc1NC(=O)/C=C/CN(C)C`, the plate-normalised HSF1 focus index was 0.928 (inactive), the cell count was 7340 and the SSMD was -1.15.
In the case of `COc1cc2nccc(Oc3ccc(NC(=O)Nc4cc(C)on4)c(Cl)c3)c2cc1OC`, the cell count is reported as 7170, the plate-normalised HSF1 focus index is reported as 1.19 (inactive) and the SSMD is reported as 3.28.
In the case of `COc1ccc(-c2ccc3c(N4CCOC[C@@H]4C)nc(N4CCOC[C@@H]4C)nc3n2)cc1CO`, the plate-normalised HSF1 focus index is reported as 0.995 (inactive), the SSMD is reported as -0.138 and the cell count is reported as 7120.
In the case of `Cc1cnc(NC(=O)Nc2cc(Br)c(C)cc2OC[C@@H]2CNCCO2)cn1`, the cell count is reported as 6470, the SSMD is reported as 3.14 and the plate-normalised HSF1 focus index is reported as 1.16 (inactive).
For `COC(=O)c1ccc2c(C(=Nc3ccc(N(C)C(=O)CN4CCN(C)CC4)cc3)c3ccccc3)c(O)[nH]c2c1`, the SSMD was 2.23, the plate-normalised HSF1 focus index was 1.08 (inactive) and the cell count was 7520.
For `Cc1ccc(F)c(NC(=O)Nc2ccc(-c3cccc4[nH]nc(N)c34)cc2)c1`, the SSMD was 4.01, the cell count was 6540 and the plate-normalised HSF1 focus index was 1.21 (inactive).
